# PPARg SRC-1 ag: agonists of human PPARgamma SRC-1 coactivator recruitment | P37231 | PPARgamma-SRC-1 coactivator recruitment biochemical assay | activation, % at 8 µM | actives 0.41% (n = 200,000); in the data active = activation above about 19%;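 also: 0% = DMSO and 100% = reference agonist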
# Target sequence (P37231 whole entry, looked up): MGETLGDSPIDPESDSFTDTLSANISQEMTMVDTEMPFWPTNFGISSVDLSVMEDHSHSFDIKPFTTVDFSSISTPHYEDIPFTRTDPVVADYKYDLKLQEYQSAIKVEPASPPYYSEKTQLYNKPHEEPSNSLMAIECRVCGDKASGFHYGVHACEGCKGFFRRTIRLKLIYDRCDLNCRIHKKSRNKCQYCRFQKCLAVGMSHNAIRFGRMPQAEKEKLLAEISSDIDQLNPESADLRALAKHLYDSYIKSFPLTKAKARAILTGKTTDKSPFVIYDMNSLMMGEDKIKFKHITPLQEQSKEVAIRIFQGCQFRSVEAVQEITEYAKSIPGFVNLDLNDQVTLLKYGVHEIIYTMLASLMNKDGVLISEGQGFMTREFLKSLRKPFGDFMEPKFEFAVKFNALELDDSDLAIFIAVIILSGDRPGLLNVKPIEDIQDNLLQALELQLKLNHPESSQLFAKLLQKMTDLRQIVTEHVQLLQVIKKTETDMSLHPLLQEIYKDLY
# PPARg SRC3 recr: PPARgamma-driven SRC-3 recruitment agonism. P37231. biochemical PPARgamma/SRC-3 coactivator recruitment assay. activation, % at 8 µM. actives 0.26% (n = 200,000). AID 731; in the data active = activation above about 23%;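 also: 0% = DMSO and 100% = reference agonist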
# SRC3 TRFRET art: flags TR-FRET format artefacts in PPARgamma SRC-3 recruitment agonist screen. TR-FRET artefact counter-screen, PPARgamma/SRC-3 format; stronger effect = higher value. TR-FRET ratio at 8 µM. actives 0.39% (n = 99,000)
# PPARg SRC-2 ag: promotes SRC-2 coactivator recruitment by human PPARgamma | P37231 | PPARgamma LBD-SRC-2 recruitment, biochemical | activation, % at 8 µM | actives 0.34% (n = 200,000) | AID 1032; in the data active = activation above about 22%;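 also: 0% = vehicle and 100% = reference agonist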
# SRC1 TRFRET art: flags TR-FRET format artefacts in PPARgamma SRC-1 recruitment agonist screen | TR-FRET detection artefact counter-screen, emission ratio; stronger effect = higher value | TR-FRET ratio at 8 µM | actives 0.34% (n = 99,000) | AID 1051; in the data active = TR-FRET ratio above about 2300
# SRC2 TRFRET art: TR-FRET artefact, counter-screen to PPARgamma/SRC-2 agonist assay; stronger effect = higher value; AID 1049; TR-FRET ratio at 8 µM; actives 0.4% (n = 200,000)
# Starred values were filed as active, the others as inactive; . = not tested or not shown. An excerpt weighted towards active compounds, which were near 0.84% of everything screened. Rule as the data show it, unless noted: active = TR-FRET ratio above about 2000; inactive = the rest.
SMILES,PPARg SRC-1 ag,PPARg SRC3 recr,SRC3 TRFRET art,PPARg SRC-2 ag,SRC1 TRFRET art,SRC2 TRFRET art
COc1ccc(-c2csc(N(CCc3ccc(OC)c(OC)c3)C(=O)COc3ccccc3)n2)cc1,15,11,.,3,.,2007*
COc1ccc2nc(C)cc(SCC(=O)Nc3c(C)cccc3C)c2c1,-3,10,2003,26*,2033,1994*
O=C(CSc1nc2ccccc2c(=O)n1-c1ccc(F)cc1)Nc1cc(S(=O)(=O)N2CCOCC2)ccc1Cl,-1,4,2000,4,2193,2011*
Cn1c(N)c(C(=O)c2ccc(Cl)cc2)c(=O)n(C)c1=O,-2,3,1739,11,1960,1575
O=C(CSc1nc2cc(Cl)ccc2s1)c1cc2ccccc2o1,3,1,.,8,.,2199*
Cn1c(=O)c2c(nc(SCC(=O)c3ccccc3F)n2C)n(C)c1=O,-2,-4,1633,2,1688,1602
N#Cc1cnn(-c2nc(SCc3ccccc3)nc3sc4c(c23)CCCC4)c1N,9,7,.,5,.,2441*
COc1ccc(NC(=O)CSc2nnnn2Cc2ccccc2)cc1,5,4,1552,12,1758,1644
COc1ccc(N(CC(=O)NCc2ccc(Cl)cc2)S(=O)(=O)c2ccccc2[N+](=O)[O-])c(OC)c1,3,5,1469,-2,1693,1778
COc1ccc(-c2cc(-c3cccs3)c(C#N)c(SCC(=O)NCc3ccccc3)n2)cc1,39*,5,.,6,.,1693
COc1cc(NC(=O)c2cc(Cl)ccc2Cl)ccc1-c1cc2ccccc2oc1=O,8,4,.,2,.,2091*
CCOC(=O)c1nn(-c2ccc(Cl)cc2)c2nc(-c3ccc(C)cc3)c(C#N)c(=O)n12,8,52*,.,0,.,1733
CN(Cc1ccccc1)C(=O)COC(=O)c1ccc(Cl)cc1N,-3,-5,1627,-4,1774,1461
COc1ccc(NC(=O)c2c(NC(=O)CCC(=O)O)sc(-c3ccccc3)c2C)cc1,8,4,1726,0,2044,1742
CCC(=O)NC(=S)Nc1ccc(NC(=S)NC(=O)c2ccccc2)cc1,24*,3,1626,3,2679*,1582
COc1ccc(CN2CCNC(=O)C2CC(=O)NCCc2c[nH]c3ccccc23)c(OC)c1 (stereo unspecified),5,3,1399,10,1503,1567
COC(=O)c1ccccc1NC(=O)c1cc(-c2ccc(O)cc2)on1,35*,6,.,3,.,1632
Cc1cc2c(cc(C(=O)OC(C(=O)NCc3ccco3)C(C)C)n2C)o1 (stereo unspecified),-4,1,.,10,.,1764
CCNC(=O)c1ccccc1SCC(=O)Nc1ccc(F)cc1,-3,4,1546,-2,1694,1677
O=C(NCc1ccc2c(c1)OCO2)C1CCCN1S(=O)(=O)c1ccc(Cl)cc1 (stereo unspecified),-7,2,1576,-1,1868,1535
O=c1c(Cl)nc2cc(Cl)ccc2n1CCNc1ncc(C(F)(F)F)cc1Cl,32*,-6,.,3,.,1553
O=C(NCc1ccc(/C=c2\sc3n(c2=O)CCN=3)o1)C(=O)Nc1ccccc1,2,3,1580,12,1812,1503
COc1ccc(-c2cc(-c3cccs3)c(C#N)c(SCC(=O)NCc3ccccc3OC)n2)cc1,27*,-6,.,-3,.,1559
Cc1cc2nc(-c3ccc(SCC(=O)Nc4ccc5c(c4)OCCO5)nc3)[nH]c2cc1C,1,1,.,3,.,2267*
CCc1c(C)nc(SCC(=O)Nc2nc(-c3ccc(OC)cc3)cs2)[nH]c1=O,-1,1,1751,2,1634,1757
SMILES,PPARg SRC-1 ag,PPARg SRC3 recr,SRC3 TRFRET art,PPARg SRC-2 ag,SRC1 TRFRET art,SRC2 TRFRET art
C#CCSc1nnc(-c2ccccc2)c(=O)[nH]1,4,9,.,22*,.,1756
COc1ccc(C(=O)Nc2nc3c(s2)CCCC3)cc1S(=O)(=O)N1CCCc2ccccc21,1,5,2089*,10,2068,1754
CN1/C(=C\C(=O)COC(=O)Cn2nnc(-c3ccccc3)n2)C(C)(C)c2ccccc21,10,5,.,9,.,2474*
COc1cc2[nH]c(=S)n(NC(=O)c3ccccc3)c(=O)c2cc1OC,16,20,.,20,.,2013*
CCCCSc1nnc([C@H](C)NC(=O)OC(C)(C)C)o1,1,-7,.,39*,.,2298*
CCc1cc2c(=O)c(-c3nc(C)cs3)coc2cc1OC(C)C(=O)NCCO (stereo unspecified),138*,3,1621,25*,5866*,2120*
COc1ccc(N(CC(=O)NCCC2=CCCCC2)S(=O)(=O)c2ccc(C)cc2)cc1OC,-7,3,1478,-5,1914,1426
CC(C(=O)NCCN1CCOCC1)(c1ccccc1)c1ccccc1,7,0,1655,0,1837,1771
CC(C)Cc1nc(Cl)c(C#N)c2c1CCCC2,-7,21,2298*,-6,1692,1374
COc1ccc(/C(N)=N/OC(=O)CN(C)S(=O)(=O)c2ccccc2)cc1,0,5,1502,6,1709,1684
COc1ccc(/C(O)=C2\C(=O)C(=O)N(c3cc(C)on3)C2c2cccc(OC)c2OC)cc1C (stereo unspecified),16,15,.,19,.,2062*
COc1ccccc1NC(=O)CN(Cc1ccco1)C(=O)c1cc2ccccc2o1,6,8,1799,1,1508,1625
Nc1ncc(-n2cncn2)c(-c2ccc(Cl)cc2)n1,-1,4,1720,6,1899,1549
COc1ccc(NC(=S)NCCCCCC(=O)C[N+](=O)[O-])cc1,-1,4,1489,2,1607,1564
CS(=O)(=O)c1nc(-c2ccccc2)cc(-c2ccccc2)c1C#N,6,-2,.,-2,.,1773
CCOc1ccc2cc(C#N)c(SCC(=O)NC(C)CC)nc2c1 (stereo unspecified),32*,0,.,16,.,1580
CCOc1ccc(NC(=S)NC(C)C(c2ccccc2)N2CCN(C)CC2)cc1 (stereo unspecified),8,2,1519,3,1662,1416
N/C(=N\OC(=O)CSc1ccccc1)c1ccc([N+](=O)[O-])cc1,-1,-3,1570,-13,1916,1624
COc1cccc(-c2nn(-c3ccccc3)cc2C(=O)OCC(=O)Nc2ncc(Cl)cc2Cl)c1,8,0,3059*,11,2559*,2626*
O=C(CSc1nnnn1-c1ccccc1)Nc1nsc(-c2ccc(Cl)cc2)n1,7,7,2179*,2,1911,1576
O=C(CSc1nc2ccccc2o1)Nc1nc2ccccc2s1,2,8,.,7,.,1507
CCc1cccc(C)c1NC(=S)NCc1ccc2c(c1)cc(C)n2C,0,6,2094*,5,2006,1854
COc1ccc(-c2noc(Cc3cccs3)n2)cc1,1,4,.,2,.,1628

# Screening data: PubChem, The Scripps Research Institute Molecular Screening Center
